PubChem BioAssay AID504332 (National Center for Advancing Translational Sciences (NCATS), 2011)
In all, about 350,000 compounds went through this assay and about 31,000 (8.9%) were called active. Roughly 15% stayed inconclusive and do not appear here. Calls follow the shape of the dose curve; as a rule, active = well fitted inhibition curve with a large enough effect; inconclusive = small, poorly fitted or top-dose-only effect; inactive = no such curve, though single readings can be large or run the other way. Only a selection was taken, and actives are over-represented in it overall.

Molecular target: Histone-lysine N-methyltransferase EHMT2 (Homo sapiens) (UniProt Q96KQ7)
Sequence (Q96KQ7 913-1193 limits assumed): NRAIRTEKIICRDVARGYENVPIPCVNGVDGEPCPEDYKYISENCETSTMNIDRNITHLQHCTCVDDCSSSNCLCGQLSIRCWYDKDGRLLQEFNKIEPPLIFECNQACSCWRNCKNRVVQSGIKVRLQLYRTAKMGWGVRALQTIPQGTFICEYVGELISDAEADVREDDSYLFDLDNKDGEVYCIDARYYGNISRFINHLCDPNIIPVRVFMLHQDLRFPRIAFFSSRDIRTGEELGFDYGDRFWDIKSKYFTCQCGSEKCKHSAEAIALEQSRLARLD
Experiment: qHTS Assay for Inhibitors of Histone Lysine Methyltransferase G9a; also: nearly all actives have a fitted effect of over 75% in size
Settings: G9a H3K9 monomethylation, AlphaScreen, 2 h; series mostly up to 59 µM; activity, negative = inhibition: at the top concentration
Procedure, shortened: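 Signal arises when biotinylated H3K9 peptide, once monomethylated, bridges streptavidin donor and antibody-captured acceptor beads. Enzyme at 20 nM was preincubated 15 min with test compounds; peptide 500 nM and SAM 20 uM then reacted for 2 h.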
% is scaled to controls: 0 for no effect and ±100 for the full control effect; potency is read from the fitted curve at half-maximal effect.

activity, negative = inhibition, inactive:
Cc1ccccc1CN1CCC(CNC(=O)c2cc3ccc4cccnc4c3[nH]2)CC1 -2.49%
COc1cccc(CNCCSc2nnnn2C)c1OCc1ccccc1Cl -3.67%
Cc1nn(-c2ccccc2)c(C)c1NC(=O)COc1ccc(Cl)cc1Cl 26.6%
CC(Oc1ccc(Br)cc1)C(=O)NCC(c1ccco1)N1CCCCC1 (stereo unspecified) -6.2% [at 102 µM]
O=S(=O)(c1ccc(C2CCCCC2)cc1)N1CCN(c2ccc(Cl)c(Cl)c2)CC1 7.66%
COc1ccc(CCNC(=O)CCNS(=O)(=O)c2cc(Br)cnc2N)cc1OC 4.51%
COC(=O)c1nc(NC(=O)c2ccccc2)n[nH]1 -8.15% [at 12.7 µM]
O=C(CNC(=O)c1ccc2ccccc2c1)Nc1ncccc1O 20.5% [at 2.33 µM]
CN(Cc1ccccc1)C(=O)c1cc2c(=O)n(C)c3ccccc3c2s1 0.227%
CCN(CC(=O)Nc1ccc(NC(C)=O)cc1)C(=O)C1CC(=O)N(Cc2ccc(C)cc2)C1 (stereo unspecified) -0.244% [at 0.501 µM]
CC(C)C(=O)Nc1c(O)c2ccccc2[nH]c1=O -23% [at 102 µM]
COc1ccc(/C=C/C(=O)N2CCCC2)cc1OC 47.4% [at 102 µM]
COc1ccccc1C(=O)NCCC(=O)NCC(c1ccco1)N1CCCCC1 (stereo unspecified) -3.11% [at 102 µM]
COc1cccc(NC(=O)N2CCN(C(=O)c3nsc4ccccc34)CC2)c1 4.87%
COc1ccc(NC(=O)c2cc([N+](=O)[O-])ccc2NC(=O)CNC2CCCCC2C)c(OC)c1 (stereo unspecified) -24.2% [at 102 µM]
COc1ccc(-n2nnnc2CNC(=O)c2ccc3ccccc3c2)cc1 -3.4% [at 102 µM]
CC(CC(=O)N1CCN(c2ccccc2)CC1)c1ccccc1 (stereo unspecified) 19.1%
COc1ccc(CCNC(=O)CCCn2c(=O)c3ccccc3n(Cc3ccc(C)cc3)c2=O)cc1OC -28%
O=C1NC(c2ccccc2)Oc2ccccc21 (stereo unspecified) 23.8% [at 102 µM]
O=C(Nc1ccc(Cl)cc1)Nc1ccc(C(=O)N2CCOCC2)cc1 9.93% [at 102 µM]
CCOc1ccc(S(=O)(=O)N2CCC(C(=O)NCC(=O)Nc3cccc(Cl)c3C)CC2)cc1 15.9%
O=C(OCC(=O)N1CCN(C(=O)c2ccco2)CC1)c1ccc(Cl)c(Cl)c1 16.1% [at 12.7 µM]
COc1ccc(CC2c3cc(OC)c(OC)cc3CC[N+]2(C)CCC(=O)OCCCCCOC(=O)CC[N+]2(C)CCc3cc(OC)c(OC)cc3C2Cc2ccc(OC)c(OC)c2)cc1OC (stereo unspecified) 7.6% [at 12.7 µM]
Cc1ccc(NC(=O)c2ccc(CN3CC(=O)N4CCCCC4C3=O)cc2)c(Cl)c1 (stereo unspecified) -21.2%
CC(=O)N1CCCc2cc(S(=O)(=O)N3CCC(C(=O)NC4CCCCC4)CC3)ccc21 14.6%
O=C(COC(=O)c1cc2c(s1)CCCC2)NCc1ccccc1Cl 7.22% [at 102 µM]
O=C(CCNC(=O)c1ccccc1)Nc1nc2ccccc2s1 -6.33% [at 0.501 µM]
S=C(NCCc1ccccc1)N1CCCCC1 -19.5% [at 102 µM]
Cn1c(=O)[nH]c(=O)c2c1[nH]c(=S)n2Cc1ccccc1 -14.7% [at 2.33 µM]
O=C(c1ccco1)N1CCC2(CC1)CN(c1ncccn1)C2 6.99% [at 12.7 µM]
CC(C)CCNC(=O)CSc1nc2ccccc2nc1Cc1ccc(Cl)cc1 14.1%
COc1ccc(S(=O)(=O)N2CCOCC2)cc1NC(=O)CC1CC2CCC1C2 (stereo unspecified) 1.4% [at 2.33 µM]
Cc1cccc(NC(=O)CSc2ncc(-c3ccccc3)[nH]2)c1C -30.7%
COc1ccc(CCN(C(=O)COc2ccccc2)c2nc(-c3ccccc3)cs2)cc1OC -1.75%
Cc1cccc(NC(=O)N2CCC(CN3CCc4ccccc4C3)CC2)c1C 10.2%
Cc1ccccc1-c1nc2scc(CCNC(=O)C(=O)Nc3ccc(F)cc3F)n2n1 5.22%
O=C1CCCc2cc(S(=O)(=O)N3CCCC(C(=O)NCc4ccccc4)C3)ccc2N1 (stereo unspecified) -9.07%
C=CCOC(=O)C1=C(C)NC(C)=C(C(=O)OCC=C)C1c1cccs1 15.7%
O=C(NCCC1=CCCCC1)c1ccc(-n2cncn2)cc1 3.99% [at 12.7 µM]
COc1ccc(Cl)cc1NC(=O)C1CC(=O)N(c2ccc(F)cc2)C1 (stereo unspecified) -1.46% [at 12.7 µM]
Cc1csc(NC(=O)CSc2ccc(-c3ccc(F)cc3)nn2)n1 -4.33% [at 102 µM]
O=C(Cn1c(=O)n(-c2ccc(F)cc2)c(=O)c2sccc21)Nc1cccc(C(F)(F)F)c1 -1.91%
Cc1[nH]c2ccccc2c1/C=N\NC(=O)Cn1nnc(-c2ccccc2)n1 20.7%
COc1ccccc1CNC(=O)COC(=O)c1sc(C)nc1C 11.2% [at 2.33 µM]
Cc1ccc(CNC(=O)CCc2c(C)nc3c(c(C)nn3-c3ccccc3)c2C)cc1 1.65%
Cc1cc(C(=O)O)ccc1[N+](=O)[O-] 3.38% [at 0.501 µM]
CC(=O)Nc1ccc(NC(=O)CSc2nnc(C3CC3)n2-c2ccccc2)cc1 5.42% [at 2.33 µM]
CC(=O)N1CCc2cc(S(=O)(=O)NC3CCCCC3)ccc21 -3.98% [at 102 µM]
CCCc1cc(C(=O)Nc2ccc(Cl)cn2)cs1 164% [at 102 µM]
Cc1ccc(C)c(C(=O)COC(=O)Cn2[nH]c(=O)c3ccccc3c2=O)c1 11.2% [at 12.7 µM]
CCc1ccc(NS(=O)(=O)c2ccc3[nH]cc(C(=O)NCCc4cccc(C)c4)c(=O)c3c2)cc1 -19.8%
Cc1ccc(OCC(=O)Nc2ccccc2C(=O)NC2CC2)cc1 16.8% [at 12.7 µM]
COc1ccc(/C=C/c2nc(C#N)c(NCc3ccc(F)cc3)o2)cc1OC -37.4%
O=C(CN1C(=O)COc2ccc(Cl)cc21)N1CCOCC1 78.5% [at 102 µM]
CC(OC(=O)CN1C(=O)c2ccccc2C1=O)C(=O)c1ccccc1 (stereo unspecified) 12.8% [at 12.7 µM]
COc1ccc(Cl)cc1NC(=O)CN(C)C(=O)CNC(=O)C12CC3CC(CC(C3)C1)C2 7.61% [at 12.7 µM]
O=C(COC(=O)c1ncc(Cl)c(Cl)c1Cl)NNC(=O)c1ccccc1 5.49% [at 102 µM]
Cc1ccccc1N1CCN(S(=O)(=O)c2ccc3ccccc3c2)CC1 14.6% [at 0.501 µM]
COc1ccc(-c2c(-c3cc(OC)cc(OC)c3)n(C)c3ccc(-c4ccn[nH]4)cc23)cc1 2.71% [at 0.501 µM]
COc1ccc(-c2[nH]ncc2CN(Cc2nccn2C)C(C)C)cc1F -38.6% [at 102 µM]
CCOc1ccc(NS(=O)(=O)c2ccc(Cl)c(C(=O)N(C)Cc3cccnc3)c2)cc1 9.93% [at 12.7 µM]
CCOc1ccc(NC(=O)CN(C)C(=O)Cc2sc(C)nc2-c2ccc(F)cc2)cc1OCC -29.9%
CCc1ccc(C(CNc2nc(C(F)(F)F)nc3ccccc23)N(C)C)cc1 (stereo unspecified) 4.66% [at 102 µM]
CCc1cccc(NC(=O)C2CCCN(S(=O)(=O)c3ccc4[nH]c(=O)ccc4c3)C2)c1 (stereo unspecified) -12.2%
CC(C)C12CN3CC(C(C)C)(CN(C1)C3c1ccc(OCc3ccccc3)cc1)C2=O (stereo unspecified) 0.192%
O=C(/C=C/c1ccccc1[N+](=O)[O-])OCC(=O)N1CCCC1 11.7% [at 12.7 µM]
CCOC(=O)c1cccc(NC(=O)C(Cc2ccccc2)NS(=O)(=O)c2cccc3nsnc23)c1 (stereo unspecified) -35.5%
O=c1cc(COc2cccc(C(F)(F)F)c2)nc2sc3c(n12)CCCC3 4.72%
CCOC(=O)C1CCN(C(=O)Cc2c(C(=O)O)[nH]c3ccccc23)CC1 16% [at 2.33 µM]
Cn1cc(/C=C/c2nc3ccccc3c(=O)n2-c2cccc([N+](=O)[O-])c2)c2ccccc21 -7.57%
Nn1c(SCC(=O)NC(=O)NC2CCCC2)nnc1-c1ccccc1F 17.4% [at 102 µM]
Cc1nn(CC(=O)NC2CCCCC2)c(=O)c2cccn12 14.9% [at 102 µM]
CC(=O)Nc1ccc(S(=O)(=O)N2CCN(CCCOc3cc(C)ccc3C)CC2)cc1 -3.97% [at 12.7 µM]
CCOc1ccccc1NS(=O)(=O)c1cc2c3c(c1)C(C)C(=O)N3CCC2 (stereo unspecified) 5.21% [at 102 µM]
Cc1cccc(NC(=O)Cc2ccc(Br)cc2)n1 12.1% [at 0.501 µM]
COc1cccc(NC(=O)C(Sc2nnnn2C)c2ccccc2)c1 (stereo unspecified) 5.67% [at 102 µM]
CCC(=O)c1ccc(OCC(=O)OCC(=O)N2CCc3ccccc3C2)cc1 -11.3% [at 2.33 µM]
COC(=O)c1ccc(CSc2ccc(S(=O)(=O)N3CCCCC3)cn2)cc1 -3.87% [at 12.7 µM]
CCOc1ccc2oc(C(=O)N(CC)CC(=O)Nc3ccc(NC(C)=O)cc3)c(C)c2c1 -40.2% [at 12.7 µM]
CCOC(=O)C1CCN(C(=O)C2CCCN(S(=O)(=O)c3ccc(OC)c(Cl)c3)C2)CC1 (stereo unspecified) 2.19% [at 102 µM]
O=C(NCCC1CCCCN1S(=O)(=O)c1ccc(Cl)cc1)C(=O)NCc1ccco1 (stereo unspecified) -5.87% [at 0.501 µM]
Cc1c(Cl)cccc1NC(=O)C1CCCN(C(=O)c2cnn(-c3ccccc3)c2-n2cccc2)C1 (stereo unspecified) -2.57%

Potency, active:
O=C(COC(=O)Cn1cnc2ccccc21)Nc1cccc2c1C(=O)c1ccccc1C2=O 12.6 µM
CCOc1cccc(=O)c2c(C)n(CC3CCCO3)c(C)c12 (stereo unspecified) 70.8 µM
COc1cc(-c2n[nH]c(=S)n2Cc2ccccc2)cc(OC)c1OC 3.55 µM
CCCC[C@H]1C(=O)N(c2ccccc2)N(c2ccc(O)cc2)C1=O 7.94 µM
COc1ccc(NC(=O)ON=C2c3ccccc3-c3ccccc32)cc1 25.1 µM
O=C1CSC(=S)N1/N=C/c1ccc(O)c([N+](=O)[O-])c1 14.1 µM
S=c1[nH]nc(COc2ccccc2)n1-c1ccccc1 2.51 µM
CCCCSc1nnc(-c2ccc(NC(=O)CC)cc2)n1C 50.1 µM
CC(C)(C)N(Cc1ccccc1)C(=O)COC(=O)CCc1c[nH]c2ccccc12 14.1 µM
CCc1nc(Nc2ccc(NC(C)=O)cc2)c2oc3ccccc3c2n1 50.1 µM
CCC(CC)c1nnc(NC(=O)C2CCN(C(=O)c3ccco3)CC2)s1 3.98 µM
COc1ccc(N2CCN(Cc3ccc(Br)s3)CC2)cc1 3.16 µM
CN=c1scc(-c2cc(OC)ccc2OC)n1/N=C/c1c(C)[nH]c2ccccc12 12.6 µM
CCC1C/C(=C/c2cccs2)C(=O)/C(=C/c2cccs2)C1 (stereo unspecified) 39.8 µM
Cc1ccc(NCc2n[nH]c(=S)n2-c2ccccc2)cc1Cl 22.4 µM
CC(C)C(C)(C#N)NC(=O)CSc1nc2scc(-c3ccccc3)c2c(=O)[nH]1 (stereo unspecified) 28.2 µM
O=C(NCCCO)C(=O)Nc1c2c(nn1-c1ccc(F)cc1)CSC2 11.2 µM
CCOc1ccc(OCc2ccc(C(=O)Nc3cccc(C)n3)o2)cc1 44.7 µM
CCN(CC)S(=O)(=O)c1cccc(-c2n[nH]c(=S)n2/N=C/c2ccc(C(=O)OC)cc2)c1 1.41 µM
